Common to all, as to test: PBM binding z-score (relative to random genomic background probes); higher = stronger binding; sequences stand for … in GC…GCGATTGACAGCGTAGAATGAAGG
Assay [1] deals with FXR:RXRa (NR concentration 270 nM, RXRa partner concentration 90 nM). In a few lines:
(§1)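 Custom Agilent 4×180K protein-binding microarrays carried double-stranded probes, each with a 34-nt variable region. These regions held direct-repeat seeds, single-nucleotide variants, half-site ablations and random human genomic background sequences. Ligand-free nuclear receptor dimers were incubated on the arrays for 1 h, antibodies against each partner (one per run) detected binding, and scanned fluorescence was regression-normalized. Binding z-scores take the random background probes as reference.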

For assay [2], the system named is LXRa:RXRa (NR concentration 270 nM, RXRa partner concentration 90 nM). In a few lines:
as §1

The test system of assay [3] is LXRa homodimer (NR concentration 270 nM). In a few lines: as §1
Assay [4] has as its system LXRb:RXRa (NR concentration 270 nM, RXRa partner concentration 90 nM). Summed up: as §1
The subject of assay [5] is LXRb homodimer (NR concentration 270 nM). Summed up: as §1
Assay [6] deals with PPARa:RXRa (NR concentration 270 nM, RXRa partner concentration 90 nM). In a few lines: as §1
For assay [7], the system named is PPARg:RXRa (NR concentration 180 nM, RXRa partner concentration 90 nM). In a few lines:
as §1

Assay [8] relates to PPARg:RXRa 270nM:90nM, anti-RXR (NR concentration 270 nM, RXRa partner concentration 90 nM). Summed up: as §1
In assay [9] the test system is PPARg:RXRa 30nM:10nM, anti-RXR (NR concentration 30 nM, RXRa partner concentration 10 nM). Summed up: as §1
Assay [10] relates to PPARg:RXRa 90nM:30nM, anti-RXR (NR concentration 90 nM, RXRa partner concentration 30 nM). In a few lines:
as §1

For assay [11], the system named is PPARg:RXRa DBDmut IVT, anti-RXR (DBD mutation: RXRa K156A/R161A, NR concentration 270 nM, RXRa partner concentration 90 nM). Summed up: as §1
In assay [12] the test system is PPARg:RXRa IVT, anti-PPARg (NR concentration 270 nM, RXRa partner concentration 90 nM). In a few lines: as §1
For assay [13], the system named is PPARg DBDmut:RXRa IVT, anti-PPARg (DBD mutation: PPARg1 K132A/R137A, NR concentration 270 nM, RXRa partner concentration 90 nM). In a few lines: as §1
Assay [14] relates to PPARg DBDmut IVT, anti-PPARg (DBD mutation: PPARg1 K132A/R137A, NR concentration 270 nM). Summed up: as §1
The subject of assay [15] is PPARg homodimer (NR concentration 180 nM). Summed up:
as §1

Assay [16] concerns PXR:RXRa (NR concentration 270 nM, RXRa partner concentration 90 nM). Summed up: as §1
Assay [17] concerns PXR homodimer (NR concentration 270 nM). Summed up:
as §1

In assay [18] the test system is RARa:RXR (NR concentration 270 nM, RXRa partner concentration 90 nM). Summed up: as §1
Assay [19] deals with RARa homodimer (NR concentration 270 nM). Summed up:
as §1

Assay [20] relates to RARb:RXRa (NR concentration 270 nM, RXRa partner concentration 90 nM). In a few lines: as §1

Take TCAAACAGGTGAAGGTAACTCAGGTACGCAGTCG: the PBM binding z-score in [1] was 1.02; in assay [2], 1.85; in assay [3], 0.0857; in assay [4], 1.22; in assay [5] it was -0.218; in [6], 1.61. The PBM binding z-score is 0.959 in [7]; 2.43 in [8]; 4.26 in [9]; 3.48 in assay [10]; 3.03 in assay [11]; 1.6 in assay [12]. Moreover, the PBM binding z-score was 0.098 in assay [13]; 0.184 in [14]; 0.662 in assay [15]; 0.812 in assay [16]; 0.0874 in assay [17]; 1.19 in assay [18]. In addition, the PBM binding z-score in assay [19] amounted to 0.552; in assay [20] it was 1.26.

ATCGAAAGGTCGTGAGGTGAGTCTACAGAAAGGC: the PBM binding z-score in assay [1] worked out at 4.96; in assay [2], 3.75; in assay [3] it was 0.0112; in assay [4] it was 3.17; in [5], 0.35; in assay [6], 4.99. For the same sequence, the PBM binding z-score in assay [7] was found to be 3.79; in [8], 4.19; in assay [9], 1.17; in assay [10] it was 2.92; in assay [11], 0.266; in [12], 2.6. Moreover, the PBM binding z-score in assay [13] is 0.998; in [14], 0.581; in assay [15] it was 1.51; in assay [16] it was 2.97; in [17], -0.0415; in assay [18], 3.84. The PBM binding z-score in [19] was found to be 0.605; in assay [20] it was 3.87.

CCTAGTGGGCCAAAAAGGTCATTGATGCCGATAA: the PBM binding z-score in assay [1] came to 3.3; in [2] it was 4.12; in assay [3], 3.05; in [4] it was 3.87; in [5] it was 0.134; in [6], 4.56. Besides, the PBM binding z-score was determined as 3.16 in assay [7]; 3.97 in [8]; 1.73 in assay [9]; 3.24 in assay [10]; 3.84 in [11]; 4.01 in assay [12]. Further, the PBM binding z-score in assay [13] is -0.411; in assay [14], -0.658; in assay [15], 3.24; in [16], 4.65; in assay [17], 3.02; in assay [18], 4.62. In addition, the results for the PBM binding z-score in [19] and in assay [20] were 1.5 and 3.94, respectively.

As to GCATATAGGTAATACAAGGAGAAAGTCCGATTGT, the PBM binding z-score in [1] is 0.156; in assay [2], -0.0258; in [3], -0.258; in [4] it was -0.357; in [5], -0.633; in assay [6], 0.37. The PBM binding z-score in [7] turned out to be 1.06; in assay [8] it was 0.421; in [9], 0.217; in assay [10], 0.104; in assay [11], 3.9; in assay [12], 2.35. Also, the PBM binding z-score in assay [13] was 0.451; in [14], 1; in assay [15], -0.266; in [16] it was -0.205; in assay [17] it was 0.00189; in assay [18] it was 0.277. Also, the PBM binding z-score in [19] is 0.43; in assay [20], -0.406.

Take ACAAACAGGTGATGAAGGTAACTCAGGCTATCAT: the PBM binding z-score in assay [1] was 0.258; in assay [2], 0.355; in assay [3] it was 0.00497; in assay [4], 0.22; in assay [5], 0.327; in assay [6], 0.415. The PBM binding z-score in assay [7] was determined as 0.866; in assay [8] it was 0.462; in assay [9], 0.363; in assay [10], 0.0404; in assay [11], 1.05; in assay [12], 1.01. Also, the PBM binding z-score in assay [13] came to 0.711; in [14], 0.584; in assay [15], 0.773; in [16], 0.14; in assay [17], 0.394; in assay [18], 0.713. Also, the PBM binding z-score in [19] was found to be 0.803; in assay [20], 0.582.

As to CCAGACAGGTGAGAAGGTAGCTCAGCCTCGATTA, the PBM binding z-score in assay [1] was -0.337; in assay [2], -0.342; in [3], -0.166; in [4] it was -0.33; in assay [5], -0.763; in assay [6], 0.0761. In addition, the PBM binding z-score was 0.0523 in assay [7]; 0.0588 in assay [8]; -0.801 in [9]; -0.121 in assay [10]; 0.778 in assay [11]; 0.189 in assay [12]. Besides, the PBM binding z-score in assay [13] is -0.969; in assay [14], -0.906; in [15], 0.136; in [16] it was -0.331; in assay [17], -0.00345; in assay [18], -0.134. In addition, the PBM binding z-score in assay [19] was found to be 0.0537; in [20], 0.327.

For the sequence CCTCCTGGGCCACGAAAGGTCATTGATTCAGTGA, the PBM binding z-score in assay [1] is 3.25; in assay [2] it was 5.1; in assay [3] it was 4.52; in assay [4], 4.15; in assay [5], -0.0448; in [6] it was 4.14. Moreover, the PBM binding z-score was 1.39 in [7]; 2.94 in assay [8]; 0.283 in assay [9]; 2.02 in [10]; 0.578 in [11]; 2.2 in [12]. Moreover, the PBM binding z-score is -0.811 in [13]; -1.6 in assay [14]; 1.96 in assay [15]; 5.33 in [16]; 0.829 in assay [17]; 4.92 in assay [18]. For the same sequence, the PBM binding z-score in assay [19] amounted to 0.516; in assay [20], 3.97.

For the origin of these results see the supplement of paper PMC6555819.
